Sfp inh = Sfp phosphopantetheinyl transferase inhibition; Q9F4F7; Biochemical Sfp PPTase activity, qHTS; Potency, µM, for the others: largest response in the series, negative = inhibition, usual class: inhibitors; 310,000 compounds, 3.5% hits;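 also: the enzyme is Sfp with the accession as filed and its product quenches rhodamine fluorescence; potency is read from the fitted curve at half-maximal effect; 0% = enzyme reaction without inhibitor and -100% = no enzyme wells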
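Reaction rates are the 30-min fluorescence difference (ex 525, em 598 nm) in wells containing 15 nM Sfp, 5 uM rhodamine-CoA and 12.5 uM BHQ-2-YbbR at pH 7.6 with 10 mM MgCl2.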
FBPA coupling cs = counter-screen for Giardia aldolase inhibitors: coupling enzyme system | AID 2472 | 290,000 compounds, 0.67% hits | coupling enzyme system counterscreen, AmpLite Red fluorescence | activity change, negative = inhibition, % at 58.2 µM, hits read low; in the data active = activity change below about -30%
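First, compound is pin-transferred into glyceraldehyde-3-phosphate coupling-enzyme reagent at 57.5 uM final and held 10 min at RT. Next, substrate, coupling system and AmpLite Red are added. After 20 min RT, fluorescence (525/598 nm) is read.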
JMJD2E inh = inhibitors of human JMJD2E histone demethylase; JMJD2E catalytic domain, FDH-coupled NADH fluorescence (FDH is formaldehyde dehydrogenase); Potency, µM (doses to about 57.1 µM), without a hit: at the top dose activity change, negative = inhibition, usual class: inhibitors; 230,000 compounds, 1.6% hits; AID 2147; active = well fitted inhibition curve with a large enough effect, not every such curve was filed as active; inconclusive = small, poorly fitted or top-dose-only effect, or another doubt; inactive = no such curve, though single readings can be large or run the other way;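 also: potency is read from the fitted curve at half-maximal effect; 0% = wells with enzyme and -100% = buffer wells without enzyme; nearly all actives have a fitted effect of over 50% in size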
Target sequence (B2RXH2 1-337 limits assumed): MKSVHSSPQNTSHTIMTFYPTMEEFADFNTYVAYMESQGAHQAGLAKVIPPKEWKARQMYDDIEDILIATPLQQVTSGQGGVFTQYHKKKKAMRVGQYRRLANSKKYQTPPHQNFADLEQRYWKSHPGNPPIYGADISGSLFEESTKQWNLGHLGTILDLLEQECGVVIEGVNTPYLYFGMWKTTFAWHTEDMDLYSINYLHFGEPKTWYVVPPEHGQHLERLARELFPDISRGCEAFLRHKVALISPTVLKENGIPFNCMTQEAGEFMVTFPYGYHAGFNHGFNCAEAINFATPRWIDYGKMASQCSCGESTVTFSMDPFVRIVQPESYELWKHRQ
Tau fluor counter = counter-screen for tau fibril formation inhibitors; tau K18 P301L Alexa594 fluorescence, heparin fibrillization; Potency, µM (highest dose often 57.7 µM), inactives show top-dose activity change, negative = decrease; 280,000 compounds, 0.93% hits; also: potency is read from the fitted curve at half-maximal effect; nearly all actives have a fitted effect of over 55% in size
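Human K18 P301L tau (15 uM unlabeled plus 0.24 uM Alexa 594-labeled, final) in 100 mM sodium acetate pH 7 was mixed with compound and 20 uM heparin and incubated 6 hr at 37 C.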
Tau FP inhib = inhibitors of human tau fibril formation; P10636; K18 P301L tau heparin fibrillization, Alexa594 FP, 6 h; Potency, µM (top dose mostly 57.7 µM), for inactives: top-dose activity, negative = inhibition, actives largely listed as inhibitors; 280,000 compounds, 0.39% hits; AID 1468; also: potency is read from the fitted curve at half-maximal effect; nearly all actives have a fitted effect of over 55% in size
Target sequence (P10636 561-689 P618L limits assumed): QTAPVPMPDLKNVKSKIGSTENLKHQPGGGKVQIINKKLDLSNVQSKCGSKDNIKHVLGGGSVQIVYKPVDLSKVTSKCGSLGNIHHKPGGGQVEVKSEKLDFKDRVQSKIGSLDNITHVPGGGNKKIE
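Quantitative HTS format: compounds meet 15 uM recombinant K18 P301L tau and Alexa 594-tau tracer in 100 mM sodium acetate pH 7; 20 uM heparin triggers fibrillization at 37 C over 6 hr; FP gives the signal.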
Tau fibril ThT = blocks human tau fibril formation measured by thioflavin T; P10636; recombinant tau K18 P301L (four-repeat tau fragment), heparin-induced fibrillization, ThT fluorescence; Potency, µM (highest dose often 57.4 µM), for inactives: at the highest dose activity, negative = inhibition, actives largely listed as inhibitors; 270,000 compounds, 2.1% hits; AID 1460; also: potency is read from the fitted curve at half-maximal effect; nearly all actives have a fitted effect of over 55% in size
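Aggregation was driven by heparin (20 uM final) acting on recombinant tau […] bearing P301L in 100 mM sodium acetate pH 7; fibrils were detected with Thioflavin T.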
* marks the source's active call; other numbers are inactive results; ? = inconclusive; · = no result shown; ! = repeats disagree; [ ] = remark or other dose. Compounds with a hit are over-represented: about 5.3% of the library has one in this group of screens. Unless noted, calls follow the shape of the dose curve; as a rule, active = well fitted curve in the direction sought with a large enough effect; inconclusive = small, poorly fitted or top-dose-only effect, or another doubt; inactive = no such curve, though single readings can be large; an effect the other way counts as inactive or inconclusive. Unless noted, % is scaled to controls: 0 for no effect and ±100 for the full control effect.

SMILES	Sfp inh	FBPA coupling cs	JMJD2E inh	Tau fluor counter	Tau FP inhib	Tau fibril ThT
CCOC(=O)c1cc(C)sc1/N=C/C1C(=O)NC(=S)NC1=O	20µM*	-3	?	-8%	-18%	?
CC(C)(C)c1cc(C=C(C#N)C#N)cc(C(C)(C)C)c1O	56µM*	·	19%	?	?	16µM*
CC(C)c1cc2c(c(O)c1O)[C@]1(C(=O)O)CCCC(C)(C)C1CC2 (stereo not given in full)	-108%	-15	13µM*	?	?	28µM*
N#CC(C#N)=Cc1ccc(O)c(O)c1	40µM*	7	7.9µM*	11%	?	14µM*!
O=c1[nH]c(=S)n(C2CC2)c(O)c1/C=N/Nc1ccccc1	50µM*	-1	?	-29%	?	11µM*
c1ccc2c(CCNCc3ccc4c(c3)OCO4)c[nH]c2c1	35µM*	-11	-2%	6%	2%	3%
C[C@@H](C1CC[C@@]2(O)C3=CC(=O)[C@@H]4C[C@@H](O)[C@@H](O)C[C@]4(C)[C@H]3CC[C@]12C)[C@H](O)CCC(C)(C)O (stereo not given in full)	2%	4	·	·	·	·
CN(C)C(=O)Nc1ccc(-n2nc(C(C)(C)C)oc2=O)c(Cl)c1	7%	0	·	·	·	·
C[C@@H](N)Cc1cnc[nH]1	-3%	2	-2%	-5%	-1%	-8%
CN1CCC(c2c[nH]c3ccccc23)C1 (stereo not given)	-3%	-1	22µM*	-10%	0%	-17%
CCCCN1C(=O)/C(=C/C=C/c2ccco2)C(=O)NC1=S	28µM*	4	-26%	-30%	?	16µM*
Cc1ccc(/C=C2/C(=O)NC(=O)N(C)C2=O)cc1	?	-1	-12%	-3%	-16%	?
N#Cc1c(/N=C/C2C(=O)NC(=S)NC2=O)sc2c1CCCC2	22µM*	-10	?	-7%	-3%	?
N#CC(C#N)=Cc1ccc(N2CCCC2)cc1	-1%	0	-12%	-21%	2%	?
O=c1cc(-c2ccc(O)c(O)c2)oc2cc(O)cc(O)c12	?	-3	13µM*	?	7%	13µM*
CN(C)S(=O)(=O)c1ccc(C(=O)NCCSc2c(-c3ccccc3)[nH]c3ccccc23)cc1	·	·	·	4µM*[quencher]	-10%	-5%
O=[N+]([O-])c1ccc(CN2CCN(c3ccc(Cl)cc3)CC2)o1	79µM*	-7	·	·	·	·
N#CC(=Cc1ccc(O)c(O)c1)C(N)=S	·	·	8.9µM*	-22%	?	?
O=c1[nH]c(O)c(N=Nc2cccc(S(=O)(=O)N3CCOCC3)c2)c(=O)[nH]1	10%	3	-1%	-9%	-4%	-6%
CN1C(=O)C(Cc2ccc(OCc3ccccc3)cc2)C(=O)N(C)C1=O	-27%	15	·	·	·	·
Cc1ccc(N2C(=O)NC(=O)/C(=C\c3cccn3C(C)(C)C)C2=O)cc1	15%	0	-5%	-13%	-2%	?
COP(=S)(OC)Oc1nc(Cl)c(Cl)cc1Cl	?	4	·	·	·	·
CC(C)n1c(=O)c(C=Nc2ccc(S(N)(=O)=O)cc2)c(O)n(Cc2ccco2)c1=O	16%	4	?	-8%	-6%	?
CCCCCCOc1ccc(CN2CCN(C)CC2)cc1	0%	2	-6%	4%	5%	3%
C/C=C1/C2C=C(C)CC1(N)c1ccc(=O)[nH]c1C2 (stereo not given)	7%	3	·	-18%	-10%	-9%

High-throughput results from PubChem BioAssay.
